Consider 51 compounds from ChEMBL document CHEMBL4513216, “Probing the Open Global Health Chemical Diversity Library for Multistage-Active Starting Points for Next-Generation Antimalarials” (ACS Infect Dis, 2020).

In all, about 69,000 compounds went through this assay and about 8,600 (12%) showed an effect of 50% or more. The sample holds strong results, similar compounds and a random draw of the others, so the mix is not that of the screen.

The subject of this test is Plasmodium berghei. Put plainly: Screen against P. berghei liver stage (PbLuc), transformed with Luciferase, at 10uM. It counts as functional, HepG2. Conditions: tested at 10 uM.
As to `O=C(C1CCOC1)N1CCC2(CC1)Cc1ccccc1CNC2=O` (stereo unspecified), the INHIBITION is 2.26%. `O=S(=O)(c1cccc(F)c1)N1CCCCC1c1ccn[nH]1` (stereo unspecified): the INHIBITION is 27.8%.

Regarding `CC(C)c1cc(NC(=O)CN2CCC(N3CCNC3=O)CC2)on1`, the INHIBITION is on record as 17.3%. Then `Cc1nnc2n1CCN(C(C(=O)N1CCCCC1)c1ccccc1)C2` (stereo unspecified), with 11.15%; and `O[C@@]1(c2ccccn2)CC[C@H]2CN(Cc3ccccn3)C[C@H]21`, with 29.3%; and `CCc1ccc(CNC(=O)N2CCN(Cc3cc(C)on3)CC2)s1`, with 7.12%. Then `Cc1cccc(NC(=O)c2sccc2C)n1`, with -52.1%. Regarding `CC(C)c1noc(CN2CCN(C(=O)c3cccc(F)c3)CC2)n1`, the INHIBITION is reported as -31.5%. The figure for `CN(C)c1ncc(CNC(=O)Nc2ccc(C(F)(F)F)cc2)n1C` is 78.6%; for `CN(Cc1ccccc1)C(=O)CS(=O)(=O)Cc1ccc(Cl)c(Cl)c1` it is -35.7%; for `Cc1ncsc1CN1CCN(C2CCOCC2)CC(C(N)=O)C1` (stereo unspecified) it is 25.6%.

Regarding `O=C(CCn1c(C(F)F)cc2cccnc21)NC1CCCCC1`, the INHIBITION was 14.7%. Take `O=C(c1ncccn1)N1CCC[C@]2(C[C@@H](OCC3CC3)CO2)C1`: the INHIBITION is given as 34.6%.

Turning to `CC(C)Cc1noc(CN2CCC(NC(=O)c3cccs3)CC2)n1`, the INHIBITION is 53.5%.

As to `CC(C)Nc1nc(N2CCCC2)nc2c1CN(c1ncc(F)cn1)CC2`, the INHIBITION stood at 65.8%. Turning to `Cc1c[nH]c(C2COCCN2C(=O)CCc2c(C)n[nH]c2C)n1` (stereo unspecified), the INHIBITION came out at -3.65%. For `O=C(c1cn[nH]c1)N1CCC2(CCCN(Cc3ccc(F)c(F)c3)C2)C1` (stereo unspecified), the INHIBITION is given as 25.8%.

Turning to `CS(=O)(=O)c1ccc(NC(=O)N2C[C@H](O)[C@@H](N3CCOCC3)C2)cc1`, the INHIBITION stood at 67.5%. Then `CCC(C)N(CC)C(=O)c1ccc2[nH]nnc2c1` (stereo unspecified), with -29.1%; and `Cc1nc(N(CCC(N)=O)Cc2ccccc2)c2nc(C)oc2n1`, with 48.8%; and `CC(NC(=O)N(C)Cc1cccc(OC(F)F)c1)c1nncn1C` (stereo unspecified), with 68.2%. Then `Cn1cc(N)c(-c2nnc3n2CCCC3)n1`, with 42.6%. Take `CC(C)(C)SCC(=O)NCCc1csc(N2CCCC2)n1`: the INHIBITION amounted to 78.2%. The figure for `CC(=O)N(Cc1ncc(C)o1)C1CCN(Cc2cnc(C)s2)C1` (stereo unspecified) is 14.2%. The figure for `CC(NC(=O)C1CCCCC1)c1cc(O)nc(-c2cccnc2)n1` (stereo unspecified) is -6.002%. Then `C=C(C)CN1CCCC(CNS(C)(=O)=O)C1` (stereo unspecified), with 12%; and `Cc1ccc2c(n1)N(CCN(C)C)CCN(C(=O)c1cscn1)C2`, with 38.1%; and `Cc1ccc(C(=O)NCc2cccnc2-n2cncn2)cc1S(C)(=O)=O`, with 17.2%. Turning to `Cc1ncsc1CCN(C)C(=O)CN1CCCCC1=O`, the INHIBITION is 39.4%. For `CC(=O)Nc1ccc(CN2CCCC(c3cc4ncccc4[nH]3)C2)cc1` (stereo unspecified), the INHIBITION is 50.95%. For the compound `COC1CN(C(=O)NC2CCCC2)CCC(=O)N(C)c2ccccc21` (stereo unspecified), the INHIBITION is 56.3%. Take `CC(C)OCc1ncn2c1CN(Cc1ccoc1)CCC2`: the INHIBITION was found to be 59%. Then `COc1cccc(N2CCN(C(=O)CN(C)c3cnccn3)CC2)c1`, with 35.4%.

For `O=C([C@H]1C[C@H]2OCC[C@H]2N(Cc2cccnc2)C1)N1CCCO1`, the INHIBITION stood at 38.1%. Turning to `CS(=O)(=O)NCC1CCCCN1C(=O)c1cccc(C(F)(F)F)c1` (stereo unspecified), the INHIBITION was 30.6%.

As to `CCn1nc(C)c(C(=O)Nc2ccc3c(c2)C(C)(C)C(=O)N3C)c1C`, the INHIBITION is listed as 23.4%. Take `CC(=O)N1[C@@H](C(=O)NCC2CC2)C[C@@H]2CN(Cc3ccco3)C[C@@H]21`: the INHIBITION is given as 11.6%. Then `CS(=O)(=O)N1CCCC(Cc2ccnc3ccncc23)CC1` (stereo unspecified), with 19.6%; and `CC(C)OCCN1CCN(c2ccc(CN(C)C)cn2)CC1`, with 25.4%. Regarding `O=C(O)c1ccccc1-n1cc(CN2CCOC(c3cc[nH]n3)C2)cn1` (stereo unspecified), the INHIBITION was 20.7%.

For `O=C(C1CCCC1)N1CCC(c2n[nH]c3nccnc23)CC1`, the INHIBITION was 51.5%. As for `CN1Cc2ccccc2CC2(CCN(C(=O)[C@H]3CCCO3)CC2)C1=O`, the INHIBITION was determined as 59.3%. Then `Cc1nc2ccccc2c(=O)n1CCC(=O)N1CCCC1`, with 17.36%; and `OCCN1CCC2(CCc3cc(-c4ccoc4)ccc32)CC1`, with 28.2%; and `CCCc1nnsc1C(=O)NCC(O)c1ccoc1` (stereo unspecified), with 15.5%.

For `CN1CCC(n2cc3nc(N)[nH]cc-3c2=O)CC1`, the INHIBITION was found to be 43.3%. The figure for `Cc1cccc(C(=O)N2CCSCC2)c1NC(=O)c1ccsc1` is 1.56%. Then `CCc1ccc(C(=O)N2CCC(Nc3ccc(C)nn3)CC2)o1`, with 33.8%.

For `Cn1cccc1C(=O)NC(C)(C(N)=O)c1cccc(Cl)c1` (stereo unspecified), the INHIBITION is 11.5%.

As to `COCC(=O)N1CCC2(CC1)COCCN2CCN(C)C`, the INHIBITION is recorded as 0.547%.

`O=C(NCc1cncc2c1CCN(C1CCOC1)C2)c1ccco1` (stereo unspecified): the INHIBITION is 0.71%.
